Ins promoter up: MIN6 insulin promoter up-regulation. MIN6 insulin promoter-GFP reporter, high-content imaging; hits give high values. z-score at 5 µM. 190,000 tested, 0.3% active. AID 1625;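 active = z-score above 3 at 5 µM with at least 500 cells counted in the well; inconclusive = wells under 500 cells, flagged as cytotoxic or low count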
Insulin prom inh: TRM-6 insulin promoter activity inhibition; inhibition, % at 2 µM; TRM-6 cells (human fetal islet line), insulin promoter-eGFP reporter, imaging; reporter expression induced with tamoxifen; 130,000 tested, 0.9% active; AID 1273;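 active = inhibition above the mean plus 3 SD, with well images judged a real hit on visual review, cut at about 60% in these data, passing the limit was not always enough; inconclusive = inhibition over the cutoff but images rejected on review; inactive = inhibition not above the cutoff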
WT yeast gro inh: growth inhibition of WT yeast, mitochondrial fusion screen. mitochondrial fusion phenotypic screen, WT strain. inhibition, % at 10 µM. 190,000 tested, 2.1% active. AID 1362; in the data active = inhibition above about 58%; tested in S. cerevisiae
ROMK mod: modulators of human ROMK potassium channel; Tet-inducible ROMK, thallium flux fluorescence; actives lie on both sides; B-score at 10 µM; 130,000 tested, 2% active; AID 1918;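 active = signal ratio slope over the read window, or its plate-corrected B-score, at least 3 SD from the plate mean, either direction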;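 also: B-score of the F/F0 ratio slope over 7 to 12 s after thallium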
KCC2 mod: modulators of human KCC2 chloride dependent transport. 190,000 tested, 2.2% active. B-score of Tl+ flux slope (higher = more flux/activation; lower = inhibition) at 10 µM. KCC2 cells, thallium flux FluoZin-2 fluorescence. Q9H2X9;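 active = thallium flux slope and its plate-corrected score both differing from the plate sample mean at a set confidence after two filtering rounds, in either direction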;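 also: slope of fluorescence scaled to starting intensity during 10 to 20 s after thallium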
Lmaj promast: inhibitors of Leishmania major promastigote growth; Leishmania major promastigotes, resazurin fluorescence viability; inhibition, % at 10 µM; 200,000 tested, 9% active; AID 1063; in the data active = inhibition above about 50%;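 also: promastigotes grown with compound for 44 hours at 28 °C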
An asterisk follows results filed as active; i = inactive; ? = inconclusive; · = no result shown. Shown are actives, neighbours in structure and some others; about 12% of the full set was active somewhere.

SMILES	Ins promoter up	Insulin prom inh	WT yeast gro inh	ROMK mod	KCC2 mod	Lmaj promast
Cc1ccc(SCc2nc(N)nc(Nc3ccccc3C)n2)c(C)c1	0.29	32.4	40.7	-0.269	-0.297	60.0*
O=C(OCC(=O)N1CCN(C(=O)COC(=O)c2ccncc2)CC1)c1ccncc1	0.9	·	-6.7	·	0.429	-5.0
COc1cccc(CN(CC2CCCO2)C(=O)c2cc3ccccc3oc2=O)c1 (stereo not given)	0.19	·	15.5	-0.229	-0.0214	-2.5
Cc1nn(Cc2c(Cl)cccc2Cl)c(C)c1NC(=O)CCCn1nc(C)c([N+](=O)[O-])c1C	-0.49	40.0	-1.1	·	-0.281	66.3*
NNC(=O)c1ccc(CSc2cccc3cccnc23)cc1	0.12	-36.4	11.1	0.204	0.00562	-11.9
CC(C(c1cccs1)c1c(N)n(C)c(=O)n(C)c1=O)[N+](=O)[O-] (stereo not given)	-0.9	·	·	-0.00273	0.018	·
Cc1cccc(C(=O)NNC(=O)C(=O)NC(C)(C)C)c1	-0.1	-16.1	3.7	·	·	-3.9
Cc1cc(OCCn2ccnc2)cc(C(C)C)c1	0.14	-23.1	45.1	-0.618	-0.501	91.5*
CSc1cccc(NC(=S)N2CCCN(Cc3ccc(F)cc3)C2)c1	-2.08	-62.5	7.8	-1.06	0.0309	86.4*
O=c1[nH]cnc2c1c(-c1ccccc1)cn2-c1ccc(Br)cc1	-0.52	18.8	70.9*	0.51	1.76	9.1
Cc1cc(Cl)ccc1OCC(=O)N1CCCCC1	-0.16	6.7	-1.4	·	1.21	-3.7
CCOC(=O)c1c(NC(=O)C(=O)N/N=C(\C)c2ccc(OC)cc2)sc2c1CCCCC2	-0.34	25.0	23.7	-0.89	1.12	3.6
O=C(C1CCCO1)N1CCN(S(=O)(=O)c2ccccc2)CC1 (stereo not given)	0.15	-281.2	3.1	0.11	0.327	4.2
CCOC(=O)C(O)(CCC(O)(C(=O)OCC)C(=O)OCC)C(=O)OCC	0.15	·	-4.2	0.148	·	-3.4
CN1/C(=C\C(=O)COC(=O)Cn2nnc(-c3ccccc3)n2)C(C)(C)c2ccccc21	?	25.8	22.0	·	1.15	90.1*
CN1C2CCC1/C(=C\c1ccccc1)C(=O)/C2=C\c1ccccc1	0.35	-41.9	3.8	·	·	93.8*
CCCC(C)C(=O)OCC(=O)Nc1ccc(Br)cc1 (stereo not given)	-0.23	40.7	9.6	0.157	0.836	7.6
O=C(COc1ccc(Cl)cc1Cl)N1CCCN(C(=O)COc2ccc(Cl)cc2Cl)CC1	-0.58	-55.9	75.9*	-1.04	0.00236	97.4*
O=c1c(CN2CCN(Cc3ccccc3)CC2)coc2ccc(Cl)cc12	0.11	2.6	10.1	·	-2.07	76.0*
N#CC(C#N)=C1NC2(CCCC2)Cc2ccccc21	0.06	11.1	-7.0	1.52	0.293	84.7*
CN(CC(=O)N1CCCCCC1)S(=O)(=O)c1cccc2cccnc12	0.23	·	-6.5	·	·	-5.1
O=C(COC(=O)CSc1ccc2ccccc2c1)NC1CCCC1	0.07	·	-12.4	0.311	0.885	-7.0
COc1ccc(C(=O)N(c2ccc(C)cc2)C2C=CS(=O)(=O)C2)cc1OC (stereo not given)	0.06	25.0	7.1	0.327	1.29	-3.4
COc1ccc(CNC(=O)c2csnn2)cc1	0.18	50.0	-0.7	0.189	·	2.4
COc1ccc2cc1Oc1ccc(cc1)C[C@H]1c3cc(c(OC)cc3CCN1C)Oc1c(OC)c(OC)cc3c1[C@H](C2)N(C)CC3	·	·	·	·	0.556	·
SMILES	Ins promoter up	Insulin prom inh	WT yeast gro inh	ROMK mod	KCC2 mod	Lmaj promast
CC(C)c1ccc(NC(=S)NCc2ccc3c(c2)OCO3)cc1	0.09	36.4	67.0*	0.107	-1.05	-3.7
COc1ccccc1CCNC(=O)CCSc1nc(-c2ccco2)cc(C(F)(F)F)n1	·	30.2	4.0	·	-0.465	1.0
Cc1ccc(C)c(N2CCN(S(=O)(=O)c3c(C)noc3/C=C/N(C)C)CC2)c1	-0.43	7.1	44.2	·	-0.373	38.1
CCN(CC)C(=O)Oc1ccc(Br)c2ccccc12	-0.29	-40.0	5.3	-1.07	-0.535	6.6
COc1ccc(-n2ncc3c(NCCN4CCOCC4)ncnc32)cc1	0.39	21.4	0.6	·	-1.04	92.0*
O=c1c2ccccc2[nH]c(=S)n1C1CCCCC1	1.28	55.6	1.7	·	68.7*	14.0
COc1ccc(S(=O)(=O)Nc2cc(C)ccn2)cc1	·	6.7	-0.5	-0.304	·	-3.8
CCOC(=O)c1sc(Nc2nc(C)cc(OC)n2)nc1C	·	5.0	-1.0	2.17	-0.185	55.9*
Clc1ccc(CSc2nnc(-c3ccncc3)o2)c(Cl)c1	0.05	·	76.5*	-0.0514	-0.225	-3.9
CCOc1ccccc1N1CCN(Cc2cccc(OC)c2OC)CC1	1.88	·	-36.9	·	-0.241	11.1
COC(=O)c1cc(NC(=O)c2ccccc2)c(=O)oc1/C=C/Nc1ccc(Oc2ccccc2)cc1	·	i	5.2	-4.46*	i	24.4
CC(C)(C)c1nnc2sc(SCC(=O)c3ccc(Cl)cc3)nn2c1=O	-0.5	20.5	41.9	·	-0.342	-6.4
CCOc1cc(/C=C\[N+](=O)[O-])ccc1OCC(=O)Nc1ccccc1C	1.34	·	-8.0	-0.206	·	71.2*
O=C(c1ccccc1)c1ccc2nc(-c3ccc(NC(=O)c4ccccc4Br)cc3)[nH]c2c1	·	·	-26.9	1.19	0.188	96.8*
CCCN1CCN(c2ccc(S(N)(=O)=O)cc2[N+](=O)[O-])CC1	0.21	·	-7.6	-0.675	2.3	-5.6
CCNC(=S)N1CCN(S(=O)(=O)c2cccc(C(F)(F)F)c2)CC1	0.27	-23.3	-4.1	-0.233	0.486	-3.2
O=C(NCc1ccc2c(c1)OCO2)C1CCC(=O)N1C1CCCC1 (stereo not given)	0.45	-40.0	0.2	0.389	0.56	-6.9
COc1ccc(-c2c(C)c3ccc(OCC(C)=O)cc3oc2=O)cc1	-0.64	·	7.0	-1.17	-1.71	6.3
Cc1cccc(/C=N\Nc2nnc(-c3ccccc3)c(=O)[nH]2)c1	0.54	-19.5	8.5	0.0135	0.0503	68.2*
CCOC(=O)C1(CCCc2ccccc2)CCN(C(=O)CCN2CCCCC2=O)CC1	·	·	7.3	0.013	-0.632	-5.5
O=C(NC(=S)Nc1ccc(C(F)(F)F)cc1)c1csnn1	-0.02	·	2.8	7.43*	66.6*	-2.2
CCOc1cccc(-c2nnc3sc(C4CCCCC4)nn23)c1	-0.75	·	71.2*	-0.865	·	18.6
CCN(CC)S(=O)(=O)c1ccc(-n2cnnn2)c(C)c1	·	-15.6	13.7	0.516	0.578	-6.2
C=CCNCCCCOc1ccc(OCC)cc1	·	-38.7	·	-0.761	1.12	100.1*
Cc1cccn2cc(CNC(=O)c3ccco3)nc12	-0.38	27.3	-5.3	·	·	-6.8
Cc1onc(C(=O)Nc2sc3c(c2C(N)=O)CCCC3)c1[N+](=O)[O-]	0.45	·	·	0.166	0.622	·
COc1ccc(-c2cc(C(F)(F)F)n3nc(C(=O)NCCN4CCOCC4)cc3n2)cc1	-0.11	·	-16.8	-0.0282	-0.615	10.1
COC(=O)c1ccc(-n2c(C)nc(=O)c(-c3ccccc3)c2C)cc1	0.66	71.8*	-13.0	·	0.281	-6.4
